Screens deposited in PubChem BioAssay by National Center for Advancing Translational Sciences (NCATS).
RXFP1 antag = RXFP1 (human) relaxin receptor antagonism; 350,000 tested, 0.59% active; activity change, negative = inhibition, % at 57.5 µM; HEK293-RXFP1, relaxin-stimulated cAMP HTRF, 30 min; active compounds read low; Q9HBX9;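 active = activity change of -60% or lower, but not beyond a set lower limit; inconclusive = change between -60% and -40%, or beyond the set limit; inactive = change above -40%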; note: % is set by controls: 0 for no effect and ±100 for the full control effect
Target sequence (Q9HBX9 whole entry, looked up): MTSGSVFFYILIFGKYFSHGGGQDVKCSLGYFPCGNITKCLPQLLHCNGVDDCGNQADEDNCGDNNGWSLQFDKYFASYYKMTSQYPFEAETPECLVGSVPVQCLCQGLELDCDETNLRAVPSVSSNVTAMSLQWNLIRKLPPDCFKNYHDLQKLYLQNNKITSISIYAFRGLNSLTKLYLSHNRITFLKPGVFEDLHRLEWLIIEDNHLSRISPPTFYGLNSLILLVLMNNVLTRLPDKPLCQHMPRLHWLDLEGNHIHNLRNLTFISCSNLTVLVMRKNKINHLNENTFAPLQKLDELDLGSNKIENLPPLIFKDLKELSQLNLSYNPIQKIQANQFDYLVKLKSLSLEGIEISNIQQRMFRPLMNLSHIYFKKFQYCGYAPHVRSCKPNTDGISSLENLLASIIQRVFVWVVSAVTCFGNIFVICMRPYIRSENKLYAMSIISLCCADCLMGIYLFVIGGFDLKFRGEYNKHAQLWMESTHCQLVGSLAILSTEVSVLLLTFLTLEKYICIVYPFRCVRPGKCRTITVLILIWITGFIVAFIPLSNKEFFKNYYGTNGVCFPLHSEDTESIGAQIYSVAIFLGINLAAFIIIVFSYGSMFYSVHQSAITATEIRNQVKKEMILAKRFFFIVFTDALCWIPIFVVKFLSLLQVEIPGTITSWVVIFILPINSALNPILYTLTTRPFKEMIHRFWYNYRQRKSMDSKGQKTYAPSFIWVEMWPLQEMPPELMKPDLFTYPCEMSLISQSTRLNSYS
ASM inhibitor = inhibitors of human secretory acid sphingomyelinase; placental ASM, HMU-PC fluorogenic substrate, 60 min; Potency, µM (doses to about 57.5 µM), for inactives: at the highest dose activity change, negative = inhibition, hits mostly inhibitors; 340,000 tested, 0.006% active; AID 504937; note: potency is the fitted concentration of half-maximal effect
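Fluorogenic HMU-PC substrate (9 uM final) is turned over by placental ASM in 60 min at 37 C after a 10 min compound preincubation. Reaction ended by alkaline stop (pH 10), with fluorescence read at 386/447 nm.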
RXFP1 agonist = activates the human relaxin receptor RXFP1. Q9HBX9. HEK293T-RXFP1 cAMP TR-FRET, 30 min; response scale: percent of porcine relaxin response, buffer zero. Potency, µM (doses to about 57.5 µM), for inactives: top-dose activation, usual class: activators. 370,000 tested, 0.3% active. AID 2676; note: potency is the fitted concentration of half-maximal effect; % is set by controls: 0 for no effect and ±100 for the full control effect; nearly all actives have a fitted effect of over 60% in size
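HEK293 cells stably expressing RXFP1, treated 30 min at 37C with compounds plus PDE4 inhibitor Ro 20174; cAMP measured by HTRF TR-FRET. Normalized to buffer and 29 nM porcine relaxin; EC50 by Hill fit.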
a7 integrin act = integrin-mediated muscular dystrophy alleviation activation; 350,000 tested, 0.064% active; Potency, µM (titrated, usually from 38.3 µM), for the others: at the highest dose activation, most hits filed as activators; alpha7betagal myoblasts, beta-gal FDG fluorescence, 48 h;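 note: potency is the fitted concentration of half-maximal effect; 100% = response of the positive control SU9516; nearly all actives have a fitted effect of over 60% in size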
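alpha7betagal+/- myoblasts (passage 13, 250/well) treated 48 h at 37C with compounds at 1:260 dilution of DMSO stock. Lysed, then beta-galactosidase activity read as FDG fluorescence (ex 480/em 540) after 30 min, with pre-read for autofluorescence.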
gsp ag = activates gsp, the McCune-Albright syndrome mutation | gsp mutant cells, cAMP HTRF, 30 min | Potency, µM (top dose mostly 76.9 µM), for inactives: at the top dose activation (cAMP increase), most hits filed as activators | 340,000 tested, 0.13% active; active = well fitted activation curve with a large enough effect; inconclusive = small, poorly fitted or top-dose-only effect, or another doubt; inactive = no such curve, though single readings can be large or run the other way; cell line not stated here;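 note: phosphodiesterase inhibitor Ro 20-1724 added with compounds to block cAMP breakdown; potency is the fitted concentration of half-maximal effect; nearly all actives have a fitted effect of over 60% in size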
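Cells in DMEM/10% FBS with G418 were pretreated with compounds in DMSO plus […] (300 uM stock) for 30 min at 37C. cAMP was measured by HTRF (cAMP-d2 plus anti-cAMP antibody-K) after 30 min at room temperature.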
gsp antagonist = antagonists of gsp mutant (McCune-Albright syndrome); AID 624288; gsp-mutant cells, cAMP HTRF, 30 min; 340,000 tested, 0.4% active; Potency, µM (doses to about 76.9 µM), without a hit: top-dose activity change, negative = inhibition, usual class: inhibitors; calls by dose curve; cell line not stated here;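 note: intracellular cAMP measured with PDE inhibitor Ro 20-1724 present during compound exposure; potency is the fitted concentration of half-maximal effect; % is set by controls: 0 for no effect and ±100 for the full control effect; nearly all actives have a fitted effect of over 65% in size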
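Cells in G418 medium, seeded 16-24 h, 37C; buffer exchange to DPBS + 1 mM CaCl2, 0.5 mM MgCl2, 0.05% BSA; cpds in DMSO + […] (300 uM stock), 30 min 37C; HTRF cAMP detection.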
* marks the source's active call; other numbers are inactive results; ? = inconclusive; nt = not tested or not shown; [ ] = remark or other dose. A selection: hits, their analogues and other compounds. The true share with any hit is near 1.1%. Unless noted, calls come from the whole dose curve; as a rule, active = well fitted curve in the direction sought with a large enough effect; inconclusive = small, poorly fitted or top-dose-only effect, or another doubt; inactive = no such curve, though single readings can be large; an effect the other way counts as inactive or inconclusive.

SMILES	RXFP1 antag	ASM inhibitor	RXFP1 agonist	a7 integrin act	gsp ag	gsp antagonist
Cc1ccc(C(=O)N/N=C\c2ccc([N+](=O)[O-])o2)cn1	-14	-5%	4%	-54%	8.9µM*	-5%
CC1(C)COC(Cn2c3ccccc3c3ccccc32)O1 (centres undefined)	-65*	-2%	-2%	0%	1%	-8%
O=C(CSc1nnnn1-c1ccccc1)CSc1nnnn1-c1ccccc1	-1	7%	2%	7%	1%	-7%
Cc1oc2cc3oc(=O)c(CC(=O)NCC(=O)N[C@@H](C(=O)O)c4ccccc4)c(C)c3cc2c1C	nt	288%	4%	33%	nt	3%
O=[N+]([O-])c1cc(S(=O)(=O)Nc2ccc(Cl)cc2)ccc1N/N=C/c1ccncc1	-2	0%	2%	?	-39%	-19%
CC(C)=CC(=O)OCc1csc(CC(=O)Nc2ccccc2C)n1	-4	4%	0%	-23%	8%	-6%
O=C(Nc1ccccc1F)c1nc(S(=O)(=O)Cc2ccccc2F)ncc1Cl	?	nt	2%	nt	nt	nt
O=C(O)c1cc(C(=O)O)c(-c2ccccc2)c(C(=O)O)c1	-5	2%	0%	-2%	1%	15%
COc1ccc(C(=O)NCCCN2CCN(CCCNC(=O)c3ccc(OC)c(OC)c3)CC2)cc1OC	-75*	-2%	0%	-17%	8%[15.4 µM]	6%
COc1ccc(NC(=O)N(C)C[C@H]2OCCCC[C@@H](C)Oc3ccc(NC(=O)c4ccccc4)cc3C(=O)N([C@H](C)CO)C[C@@H]2C)cc1	-1	nt	nt	2%	?	nt
COc1ccc(-c2n[nH]c(C(F)(F)F)c2-c2cc3ccccc3o2)c(O)c1	-69*	-16%	-1%	-34%	-2%	-24%
CCCOc1cccc(-c2cc(C(=O)NNC(=S)NCC)c3ccccc3n2)c1	-3	-9%	-1%	-51%	-4%	35µM*
Cc1cc(NC(=O)c2cc(-c3ccccn3)nc3ccc(Br)cc23)no1	2	0%	-2%	-4%	?	-11%
CNC(=O)c1nnsc1S(=O)(=O)c1ccc(Cl)cc1	-83*	2%	-3%	-55%	1%	-1%
O=C(Cc1ccc(Cl)cc1)NCCc1csc2nc(-c3ccccc3F)nn12	-8	nt	1%	nt	nt	nt
N#C[C@H]1C[C@H]2C[C@@H]2N1C(=O)[C@@H](N)C12CC3CC(CC(O)(C3)C1)C2	10	nt	nt	nt	nt	nt
CC1=NNC(=O)/C1=C\c1cn(-c2ccccc2)nc1-c1ccccc1	-73*	-13%	-5%	-65%	6%[15.4 µM]	-11%
C=CCOc1ccc(C2C(C(=O)c3ccco3)=C(O)C(=O)N2Cc2cccnc2)cc1 (centres undefined)	-9	-3%	12%	1%	28µM*	14%
Cn1nc(CC(=O)NCc2ccc(C(F)(F)F)cc2)c2ccccc2c1=O	5	0%	4%	-37%	-17%	13µM*
CCOc1ccc(S(=O)(=O)N(C(=O)c2ccco2)c2cc3sc(=O)oc3c3ccccc23)cc1	-68*	-2%	6%	-26%	24%	-13%
Cn1c(SCC(=O)NCc2ccc3c(c2)OCO3)nnc1-c1cc2ccccc2cc1O	-10	15%	1%	-7%	?	40µM*
Cc1cc(N2CCOCC2)nc2ccc(NC(=O)CCC(=O)N3CCCCC3)cc12	-4	392%	3%	36%[7.66 µM]	7%	-1%
O=C(Nc1ccncc1)c1cc(S(=O)(=O)N2CCOCC2)ccc1Cl	-7	nt	0%	7%	19%	7%
Clc1ccc(-c2nnc(CSc3nnc(-c4cccs4)n3Cc3ccccc3)o2)cc1	17	-16%	2%	-22%	11%	25µM*
CCCCNC(=O)CSc1nc2cc3c(cc2c(=O)n1CCC(=O)NCCc1ccc(OC)c(OC)c1)OCO3	-12	-4%	3%	-4%	-26%[15.4 µM]	-4%
SMILES	RXFP1 antag	ASM inhibitor	RXFP1 agonist	a7 integrin act	gsp ag	gsp antagonist
CCOC(=O)COc1cc(OCC(=O)OCC)c2c3c(c(=O)oc2c1)CCCC3	16	-3%	-2%	-22%	11µM*	?
CC(C)Cn1c(N)c(C(=O)COC(=O)c2ccc(Br)cc2)c(=O)n(C)c1=O	-39	-15%	nt	-15%	?	35µM*
CCCOC(=O)CSc1nnc(-c2ccccc2)o1	nt	nt	0%	nt	nt	nt
O=C(O)Cc1cccc(-c2cc(CCCCCCc3ccc(O[C@H]4O[C@H](CO)[C@@H](O)[C@H](O)[C@@H]4O)c(-c4cccc(CC(=O)O)c4)c3)ccc2O[C@H]2O[C@H](CO)[C@@H](O)[C@H](O)[C@@H]2O)c1	6	nt	nt	nt	nt	nt
CCN(CC)CCCN(C(=O)c1ccco1)c1nc(-c2ccc(Cl)cc2)cs1	-96*	-8%	1%	-51%	-54%	2%
N#C/C(=N\Nc1ccc(F)cc1)C(=O)C1CC1	0	-2%	-12%	0%	7%	-8%
COc1cc(OC)cc(N(C(=O)c2snc(C(N)=O)c2N)C(C(=O)NCC2CCCO2)c2ccc(C)o2)c1 (centres undefined)	nt	nt	2%	nt	nt	nt
COc1ccc(NC(=O)c2ccc3c(c2)NC(=O)CS3)cc1S(=O)(=O)Nc1ccc(Br)cc1	-3	-7%	-1%	-22%	-180%	-2%
COc1ccccc1CNc1ccc(-c2nc(C(C)C)no2)cc1[N+](=O)[O-]	nt	nt	29%	nt	nt	nt
CCCCC1=CC2=C(c3ccco3)C(=O)C(C)(OC(=O)c3ccc(OC)cc3)C(=O)C2=CN1Cc1ccc(OC)cc1 (centres undefined)	nt	nt	14%	nt	nt	nt
CC(C)(C)c1cc(C(=O)CCN2CCOCC2)cc(C(C)(C)C)c1O	-83*	10%	0%	15%	11%[15.4 µM]	12%
CCn1cc(C(=O)NC(C)C23CC4CC(CC(C4)C2)C3)cn1 (centres undefined)	-5	2%	1%	7%	0%[15.4 µM]	16%
Cc1ccc(/C=C2\SC(=S)N(CCC(=O)NNS(=O)(=O)c3ccccc3)C2=O)cc1	-6	-1%	-139%	12%	-14%[15.4 µM]	50µM*
Cc1cnc(NS(=O)(=O)c2ccc(N)cc2)nc1	15	nt	nt	nt	nt	nt
Cc1ccc(-n2nc3c(=O)n(C(C)C(=O)NCc4ccc(OC(C)C)cc4)nc(C)c3c2C)cc1 (centres undefined)	-25	nt	0%	nt	nt	nt
CCOc1ccc(C(=O)Nc2ccc(-c3nc4cc(CC)ccc4o3)cc2)cc1	-14	nt	3%	nt	nt	nt
CCN1CCN(C(c2ccc(F)cc2)c2c(O)cc(C)n(CCOC)c2=O)CC1 (centres undefined)	0	nt	-1%	nt	nt	nt
CC(=O)NC(c1ccc2ccccc2c1)c1ccc2cccnc2c1O (centres undefined)	-70*	-3%	2%	-13%	7%	-2%
